The record followed here is article PMC7862700, “An all-to-all approach to the identification of sequence-specific readers for epigenetic DNA modifications on cytosine”.

Holding throughout (assay): DAPPL (digital affinity profiling via proximity ligation, sequencing); 10 mM Tris-HCl pH 7.5, 50 mM NaCl, 1 mM DTT, 4% glycerol, room temperature, 30 min; GST-TFs on glutathione beads, 16-mer random dsDNA library, 0.1% formaldehyde crosslink after washing; high values mean tight binding
One assay deals with T1, FEV (Homo sapiens, UniProt Q99581 1-238).
T1 sequence: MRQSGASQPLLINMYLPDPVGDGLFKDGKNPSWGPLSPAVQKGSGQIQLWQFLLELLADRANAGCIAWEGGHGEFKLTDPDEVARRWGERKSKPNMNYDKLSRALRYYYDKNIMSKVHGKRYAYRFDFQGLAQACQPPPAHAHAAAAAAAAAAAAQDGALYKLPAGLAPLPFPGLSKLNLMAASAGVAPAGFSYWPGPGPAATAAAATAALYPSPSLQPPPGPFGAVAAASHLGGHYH
To be noted: protein: recombinant; tags: N-terminal GST; dsDNA, one strand shown. An outline of the steps: (§1)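 Binding signal is each hexamer's read frequency for a factor divided by its frequency in the tag-only sample. The factors were GST-fused human transcription factors from yeast, captured on glutathione beads, DNA-barcoded and pooled with that sample. Pools were incubated with 200 nmole of a random double-stranded 16-mer DNA library in Tris/NaCl/DTT/glycerol buffer at room temperature for 30 min, then washed, crosslinked with 0.1% formaldehyde, proximity-ligated with BsaI/T4 ligase (1 h, 37 °C), PCR-amplified and sequenced on an Illumina NextSeq500.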

The target in another assay is ETV5 (Homo sapiens, UniProt P41161 1-510). The conditions noted are these: protein: recombinant; tags: N-terminal GST; dsDNA, one strand shown. The procedure, abridged:
as §1

The target in the next assay is HSF1 (Homo sapiens, UniProt Q00613 1-529). To be noted: protein: recombinant; tags: N-terminal GST; chain copies: 3; dsDNA, one strand shown. The procedure, abridged: as §1
Sequence of HSF1 (Q00613 whole entry): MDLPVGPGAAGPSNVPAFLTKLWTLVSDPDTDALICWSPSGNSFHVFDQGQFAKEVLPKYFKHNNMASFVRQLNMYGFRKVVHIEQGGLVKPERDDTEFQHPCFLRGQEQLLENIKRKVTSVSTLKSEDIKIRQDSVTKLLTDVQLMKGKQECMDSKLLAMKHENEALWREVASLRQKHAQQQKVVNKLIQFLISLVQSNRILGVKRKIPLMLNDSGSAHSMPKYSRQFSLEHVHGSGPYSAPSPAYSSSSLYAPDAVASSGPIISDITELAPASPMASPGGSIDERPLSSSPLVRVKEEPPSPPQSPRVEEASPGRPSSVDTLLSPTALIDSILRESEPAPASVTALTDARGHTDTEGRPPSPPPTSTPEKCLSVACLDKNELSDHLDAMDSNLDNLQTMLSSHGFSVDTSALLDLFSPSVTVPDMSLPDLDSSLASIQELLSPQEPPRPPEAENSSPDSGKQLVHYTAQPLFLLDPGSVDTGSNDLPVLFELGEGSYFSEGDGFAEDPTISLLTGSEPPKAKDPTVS
For another assay, the target named is T2, SPIC (Homo sapiens, UniProt Q8N5J4 1-248).
T2 sequence: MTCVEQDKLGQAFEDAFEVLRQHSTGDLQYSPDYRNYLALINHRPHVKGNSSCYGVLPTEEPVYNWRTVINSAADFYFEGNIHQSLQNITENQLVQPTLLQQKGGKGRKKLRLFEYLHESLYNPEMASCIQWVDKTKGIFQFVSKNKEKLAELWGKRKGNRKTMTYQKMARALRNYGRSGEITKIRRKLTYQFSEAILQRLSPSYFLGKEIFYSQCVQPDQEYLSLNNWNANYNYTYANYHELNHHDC
The conditions noted are these: protein: recombinant; tags: N-terminal GST; dsDNA, one strand shown. An outline of the steps: as §1

In the next assay the target is ELF4 (Homo sapiens, UniProt Q99607 1-663). To be noted: protein: recombinant; tags: N-terminal GST; dsDNA, one strand shown. An outline of the steps:
as §1

For a further assay, the target named is T3, ELK4 (Homo sapiens, UniProt P28324-2 1-405).
T3 sequence: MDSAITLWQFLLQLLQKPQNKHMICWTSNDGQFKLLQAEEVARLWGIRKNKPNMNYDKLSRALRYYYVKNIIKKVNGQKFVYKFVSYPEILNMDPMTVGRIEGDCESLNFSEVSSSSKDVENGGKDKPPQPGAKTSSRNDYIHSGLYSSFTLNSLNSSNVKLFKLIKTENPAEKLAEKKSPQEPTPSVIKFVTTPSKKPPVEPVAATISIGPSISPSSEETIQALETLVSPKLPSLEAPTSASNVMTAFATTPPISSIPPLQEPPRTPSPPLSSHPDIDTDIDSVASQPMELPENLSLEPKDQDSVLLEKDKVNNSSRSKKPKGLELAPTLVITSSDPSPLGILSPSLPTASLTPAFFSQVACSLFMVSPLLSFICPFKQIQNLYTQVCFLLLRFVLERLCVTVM
The conditions noted are these: protein: recombinant; tags: N-terminal GST; dsDNA, one strand shown. The procedure, abridged: as §1

A further assay has as its target T4, ETV2 (Homo sapiens, UniProt O00321 1-342).
T4 sequence: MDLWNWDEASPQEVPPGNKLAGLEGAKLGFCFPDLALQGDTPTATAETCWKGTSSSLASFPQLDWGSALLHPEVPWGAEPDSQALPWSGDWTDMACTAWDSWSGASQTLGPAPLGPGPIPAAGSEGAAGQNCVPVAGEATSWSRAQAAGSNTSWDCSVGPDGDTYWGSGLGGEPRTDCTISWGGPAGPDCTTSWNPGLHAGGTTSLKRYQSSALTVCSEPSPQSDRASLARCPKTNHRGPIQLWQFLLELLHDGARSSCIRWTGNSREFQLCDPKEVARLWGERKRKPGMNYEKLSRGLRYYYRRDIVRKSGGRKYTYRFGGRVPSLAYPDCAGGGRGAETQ
The conditions noted are these: protein: recombinant; tags: N-terminal GST; dsDNA, one strand shown. An outline of the steps: as §1

The target in the next assay is T5, ELF3 (Homo sapiens, UniProt P78545 1-371).
T5 sequence: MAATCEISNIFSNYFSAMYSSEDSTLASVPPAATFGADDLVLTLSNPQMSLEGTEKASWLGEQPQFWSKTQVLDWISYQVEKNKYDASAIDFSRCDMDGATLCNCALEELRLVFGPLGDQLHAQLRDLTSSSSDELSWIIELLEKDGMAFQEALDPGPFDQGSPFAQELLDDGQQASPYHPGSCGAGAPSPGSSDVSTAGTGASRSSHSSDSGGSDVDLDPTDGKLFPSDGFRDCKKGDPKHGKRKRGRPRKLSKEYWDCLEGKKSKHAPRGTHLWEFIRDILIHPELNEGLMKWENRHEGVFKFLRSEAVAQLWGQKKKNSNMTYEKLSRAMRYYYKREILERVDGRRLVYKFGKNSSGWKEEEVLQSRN
To be noted: protein: recombinant; tags: N-terminal GST; dsDNA, one strand shown. The procedure, abridged: as §1

The target of a further assay is CRX (Homo sapiens, UniProt O43186 1-299). The conditions noted are these: protein: recombinant; tags: N-terminal GST; dsDNA, one strand shown. An outline of the steps:
as §1

A further assay has as its target ETV1 (Homo sapiens, UniProt P50549 1-477). The conditions noted are these: protein: recombinant; tags: N-terminal GST; dsDNA, one strand shown. The procedure, abridged: as §1
The next assay deals with T6, ERF (Homo sapiens, UniProt P50548 1-548).
T6 sequence: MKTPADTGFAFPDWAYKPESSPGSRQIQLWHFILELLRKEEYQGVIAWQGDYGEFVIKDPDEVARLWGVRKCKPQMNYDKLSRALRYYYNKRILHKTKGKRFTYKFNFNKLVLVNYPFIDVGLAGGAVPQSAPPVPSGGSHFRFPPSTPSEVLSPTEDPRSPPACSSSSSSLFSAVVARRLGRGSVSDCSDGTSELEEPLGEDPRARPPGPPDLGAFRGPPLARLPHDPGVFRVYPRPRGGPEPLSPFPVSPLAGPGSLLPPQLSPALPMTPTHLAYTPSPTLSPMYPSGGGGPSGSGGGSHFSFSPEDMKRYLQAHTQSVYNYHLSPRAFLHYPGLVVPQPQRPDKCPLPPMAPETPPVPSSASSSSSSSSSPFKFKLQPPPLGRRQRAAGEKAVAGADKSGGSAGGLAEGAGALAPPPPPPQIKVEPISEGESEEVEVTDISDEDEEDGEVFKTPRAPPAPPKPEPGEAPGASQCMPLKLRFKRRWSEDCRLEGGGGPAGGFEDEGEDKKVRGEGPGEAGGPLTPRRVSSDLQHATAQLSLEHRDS
To be noted: protein: recombinant; tags: N-terminal GST; dsDNA, one strand shown. The procedure, abridged: as §1

A further assay addresses T7, ETV3L (Homo sapiens, UniProt Q6ZN32 1-361).
T7 sequence: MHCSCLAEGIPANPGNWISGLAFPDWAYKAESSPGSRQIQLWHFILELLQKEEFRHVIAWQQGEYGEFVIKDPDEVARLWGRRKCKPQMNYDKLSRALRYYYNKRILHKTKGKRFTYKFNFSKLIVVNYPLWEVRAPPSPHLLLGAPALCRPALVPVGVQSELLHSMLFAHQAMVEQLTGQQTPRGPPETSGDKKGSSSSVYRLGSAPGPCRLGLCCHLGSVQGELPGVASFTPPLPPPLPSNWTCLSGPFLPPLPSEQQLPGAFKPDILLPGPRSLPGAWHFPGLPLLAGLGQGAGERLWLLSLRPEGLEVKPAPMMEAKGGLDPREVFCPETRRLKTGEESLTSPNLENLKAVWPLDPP
The conditions noted are these: protein: recombinant; tags: N-terminal GST; dsDNA, one strand shown. An outline of the steps:
as §1

The target of another assay is T8, ETS2 (Homo sapiens, UniProt P15036 1-469).
T8 sequence: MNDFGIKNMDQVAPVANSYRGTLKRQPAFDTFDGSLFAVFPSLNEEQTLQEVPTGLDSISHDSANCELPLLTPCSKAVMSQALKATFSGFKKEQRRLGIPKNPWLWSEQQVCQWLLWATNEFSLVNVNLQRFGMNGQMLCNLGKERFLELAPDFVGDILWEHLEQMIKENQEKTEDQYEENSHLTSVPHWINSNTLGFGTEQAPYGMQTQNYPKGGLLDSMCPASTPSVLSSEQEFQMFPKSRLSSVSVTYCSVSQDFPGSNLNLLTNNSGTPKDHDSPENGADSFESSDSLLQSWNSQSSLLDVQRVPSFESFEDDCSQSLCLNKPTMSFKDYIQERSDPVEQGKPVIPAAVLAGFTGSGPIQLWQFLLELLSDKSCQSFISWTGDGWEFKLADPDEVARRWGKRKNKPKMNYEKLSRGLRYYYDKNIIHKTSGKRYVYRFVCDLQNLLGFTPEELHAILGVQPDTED
To be noted: protein: recombinant; tags: N-terminal GST; dsDNA, one strand shown. The procedure, abridged: as §1

A further assay has as its target T9, SPDEF (Homo sapiens, UniProt O95238 1-335).
T9 sequence: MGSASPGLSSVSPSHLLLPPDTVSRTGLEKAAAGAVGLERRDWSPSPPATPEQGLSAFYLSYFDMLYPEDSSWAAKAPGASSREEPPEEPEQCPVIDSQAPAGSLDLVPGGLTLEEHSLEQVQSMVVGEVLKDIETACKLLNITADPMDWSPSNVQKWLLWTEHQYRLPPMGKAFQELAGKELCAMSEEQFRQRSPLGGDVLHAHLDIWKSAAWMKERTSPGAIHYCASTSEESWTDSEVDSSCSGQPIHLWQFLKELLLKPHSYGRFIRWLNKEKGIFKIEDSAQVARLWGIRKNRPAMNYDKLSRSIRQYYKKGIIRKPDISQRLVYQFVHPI
To be noted: protein: recombinant; tags: N-terminal GST; dsDNA, one strand shown. An outline of the steps: as §1

The next assay addresses T10, ETV7 (Homo sapiens, UniProt Q9Y603 1-341).
T10 sequence: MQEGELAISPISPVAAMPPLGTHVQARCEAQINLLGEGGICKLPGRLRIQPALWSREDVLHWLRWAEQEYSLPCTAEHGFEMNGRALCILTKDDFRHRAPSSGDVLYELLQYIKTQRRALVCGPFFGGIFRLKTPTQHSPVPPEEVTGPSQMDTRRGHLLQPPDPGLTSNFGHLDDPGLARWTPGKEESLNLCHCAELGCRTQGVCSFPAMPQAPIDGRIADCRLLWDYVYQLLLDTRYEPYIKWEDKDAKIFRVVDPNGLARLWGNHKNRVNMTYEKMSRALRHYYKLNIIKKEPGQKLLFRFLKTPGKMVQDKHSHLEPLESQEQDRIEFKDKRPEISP
To be noted: protein: recombinant; tags: N-terminal GST; dsDNA, one strand shown. An outline of the steps: as §1

In the next assay the target is T11, ELF5 (Homo sapiens, UniProt Q9UKW6-2 1-255).
T11 sequence: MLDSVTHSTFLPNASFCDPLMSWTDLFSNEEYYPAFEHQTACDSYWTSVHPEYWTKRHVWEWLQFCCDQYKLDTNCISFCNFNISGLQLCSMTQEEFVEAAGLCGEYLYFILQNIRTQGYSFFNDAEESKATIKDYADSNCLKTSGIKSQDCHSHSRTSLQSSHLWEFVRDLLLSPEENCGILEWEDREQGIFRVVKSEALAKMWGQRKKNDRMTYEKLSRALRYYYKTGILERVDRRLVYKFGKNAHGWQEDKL
To be noted: protein: recombinant; tags: N-terminal GST; dsDNA, one strand shown. An outline of the steps: as §1

In a further assay the target is T12, ETV3 (Homo sapiens, UniProt P41162-2 1-143).
T12 sequence: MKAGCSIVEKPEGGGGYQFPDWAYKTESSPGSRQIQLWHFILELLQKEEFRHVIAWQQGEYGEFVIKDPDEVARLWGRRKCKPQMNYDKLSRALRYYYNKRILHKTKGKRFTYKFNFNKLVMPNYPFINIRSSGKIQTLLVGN
The conditions noted are these: protein: recombinant; tags: N-terminal GST; dsDNA, one strand shown. An outline of the steps: as §1

The next assay concerns the target ETV6 (Homo sapiens, UniProt P41212 1-452). The conditions noted are these: protein: recombinant; tags: N-terminal GST; dsDNA, one strand shown. The procedure, abridged:
as §1

Sequence of ELF4 (Q99607 whole entry): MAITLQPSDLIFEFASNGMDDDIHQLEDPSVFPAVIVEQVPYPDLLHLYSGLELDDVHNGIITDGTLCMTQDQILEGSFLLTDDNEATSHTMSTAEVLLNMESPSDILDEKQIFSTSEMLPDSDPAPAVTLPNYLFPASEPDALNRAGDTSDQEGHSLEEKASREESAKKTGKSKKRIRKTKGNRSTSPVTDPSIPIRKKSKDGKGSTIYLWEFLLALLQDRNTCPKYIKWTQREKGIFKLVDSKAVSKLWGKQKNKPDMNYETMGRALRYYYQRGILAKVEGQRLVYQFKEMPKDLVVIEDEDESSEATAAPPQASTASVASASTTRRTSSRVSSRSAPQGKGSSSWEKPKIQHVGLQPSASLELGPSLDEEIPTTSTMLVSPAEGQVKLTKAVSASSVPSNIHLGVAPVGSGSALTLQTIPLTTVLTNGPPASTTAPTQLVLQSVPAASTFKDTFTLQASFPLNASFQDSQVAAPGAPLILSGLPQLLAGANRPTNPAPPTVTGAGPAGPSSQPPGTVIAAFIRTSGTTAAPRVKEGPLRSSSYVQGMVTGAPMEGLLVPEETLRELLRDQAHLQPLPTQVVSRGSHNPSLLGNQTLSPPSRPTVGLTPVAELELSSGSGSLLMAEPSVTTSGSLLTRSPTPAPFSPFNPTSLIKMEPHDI
Sequence of CRX (O43186 whole entry): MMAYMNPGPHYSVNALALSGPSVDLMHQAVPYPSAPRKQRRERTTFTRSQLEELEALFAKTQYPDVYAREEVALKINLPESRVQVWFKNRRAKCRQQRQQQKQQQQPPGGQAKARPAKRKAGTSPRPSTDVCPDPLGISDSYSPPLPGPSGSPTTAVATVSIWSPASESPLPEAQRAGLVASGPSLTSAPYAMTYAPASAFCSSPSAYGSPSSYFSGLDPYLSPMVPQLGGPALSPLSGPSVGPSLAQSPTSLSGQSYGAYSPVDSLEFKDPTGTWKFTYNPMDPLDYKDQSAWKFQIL
Sequence of ETV5 (P41161 whole entry): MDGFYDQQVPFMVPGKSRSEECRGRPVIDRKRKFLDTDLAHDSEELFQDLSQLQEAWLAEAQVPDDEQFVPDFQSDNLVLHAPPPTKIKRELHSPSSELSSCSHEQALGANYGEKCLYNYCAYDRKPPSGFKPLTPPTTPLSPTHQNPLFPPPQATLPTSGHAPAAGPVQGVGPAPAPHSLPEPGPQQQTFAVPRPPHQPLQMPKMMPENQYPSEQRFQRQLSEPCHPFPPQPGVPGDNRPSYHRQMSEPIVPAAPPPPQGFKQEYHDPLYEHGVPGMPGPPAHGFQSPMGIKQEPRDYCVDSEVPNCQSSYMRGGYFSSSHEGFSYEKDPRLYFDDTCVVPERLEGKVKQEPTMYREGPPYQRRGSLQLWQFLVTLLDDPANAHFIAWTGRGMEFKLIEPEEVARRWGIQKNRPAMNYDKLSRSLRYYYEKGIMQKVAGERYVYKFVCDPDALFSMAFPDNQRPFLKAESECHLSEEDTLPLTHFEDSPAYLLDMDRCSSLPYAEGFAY
Sequence of ETV6 (P41212 whole entry): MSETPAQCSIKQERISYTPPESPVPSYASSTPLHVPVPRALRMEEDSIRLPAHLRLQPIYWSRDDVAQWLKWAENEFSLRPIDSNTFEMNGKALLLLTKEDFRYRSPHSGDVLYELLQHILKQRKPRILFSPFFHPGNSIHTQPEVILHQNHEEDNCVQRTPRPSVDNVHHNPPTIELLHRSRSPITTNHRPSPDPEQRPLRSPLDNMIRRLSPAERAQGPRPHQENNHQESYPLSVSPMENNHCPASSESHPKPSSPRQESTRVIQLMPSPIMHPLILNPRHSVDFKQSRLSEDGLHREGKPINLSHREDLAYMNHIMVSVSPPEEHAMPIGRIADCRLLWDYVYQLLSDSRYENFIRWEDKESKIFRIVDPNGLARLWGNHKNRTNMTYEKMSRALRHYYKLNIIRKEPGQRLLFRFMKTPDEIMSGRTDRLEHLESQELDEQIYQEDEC
Sequence of ETV1 (P50549 whole entry): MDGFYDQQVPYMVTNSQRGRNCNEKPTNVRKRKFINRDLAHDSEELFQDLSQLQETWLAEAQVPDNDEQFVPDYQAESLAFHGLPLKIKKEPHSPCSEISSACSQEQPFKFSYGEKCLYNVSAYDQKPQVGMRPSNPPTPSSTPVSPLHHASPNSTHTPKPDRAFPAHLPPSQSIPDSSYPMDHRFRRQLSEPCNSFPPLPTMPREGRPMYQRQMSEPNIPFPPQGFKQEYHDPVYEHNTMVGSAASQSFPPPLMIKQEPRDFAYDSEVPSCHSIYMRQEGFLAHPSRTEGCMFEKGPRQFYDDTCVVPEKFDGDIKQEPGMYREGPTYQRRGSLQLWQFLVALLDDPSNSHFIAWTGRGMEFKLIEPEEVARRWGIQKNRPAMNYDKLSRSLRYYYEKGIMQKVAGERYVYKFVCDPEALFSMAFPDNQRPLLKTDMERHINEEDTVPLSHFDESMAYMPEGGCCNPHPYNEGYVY

As for GCATTT, the binding signal was 1.57 fold enrichment (6-mer frequency, TF over GST control) with FEV; 1.38 fold enrichment (6-mer frequency, TF over GST control) with ETV5; 1.15 fold enrichment (6-mer frequency, TF over GST control) with HSF1; 1.37 fold enrichment (6-mer frequency, TF over GST control) in the assay with SPIC; 1.4 fold enrichment (6-mer frequency, TF over GST control) with ELF4; 1.27 fold enrichment (6-mer frequency, TF over GST control) with ELK4. In addition, the binding signal in the assay with ETV2 was 1.25 fold enrichment (6-mer frequency, TF over GST control); in the assay with ELF3, 1.33 fold enrichment (6-mer frequency, TF over GST control); in the assay with CRX, 1.16 fold enrichment (6-mer frequency, TF over GST control); with ETV1 it was 1.37 fold enrichment (6-mer frequency, TF over GST control); in the assay with ERF, 1.31 fold enrichment (6-mer frequency, TF over GST control); in the assay with ETV3L, 1.35 fold enrichment (6-mer frequency, TF over GST control). Besides, the binding signal with ETS2 is 1.34 fold enrichment (6-mer frequency, TF over GST control); in the assay with SPDEF, 1.36 fold enrichment (6-mer frequency, TF over GST control); with ETV7, 1.31 fold enrichment (6-mer frequency, TF over GST control); with ELF5 it was 1.4 fold enrichment (6-mer frequency, TF over GST control); in the assay with ETV3, 1.36 fold enrichment (6-mer frequency, TF over GST control); with ETV6, 1.39 fold enrichment (6-mer frequency, TF over GST control).
